± gives the standard deviation.
Each sequence was assayed on MILI (PIWIL2) piRISC loaded with L1MC piRNA (26 nt) (assay: pre-steady-state target cleavage rate (min^-1); guide: L1MC piRNA 5'p-UAACUAAAUACUAUGCAAGCUGUAGG; MIWI and MILI are mouse PIWI proteins and EfPiwi is from a freshwater sponge; tags in brackets are library labels; higher = faster piRNA-guided slicing of the target). Conditions: auxiliary factor: 500 nM mouse GTSF1.
Experimental: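 Cleave-'n-Seq: a library of target RNAs (target site embedded in constant flanks, ACAGCATTCCGCGTTAGTGATATCCG... 5' flank; DNA-blocked outside the site) at 0.1 nM was incubated with 1 nM active mouse MILI or MIWI piRISC (synthetic 5'-monophosphorylated piRNA guide) with or without 500 nM mouse GTSF1 at 33 °C for 1 min to 16 h. Uncleaved targets were sequenced and normalised to non-target controls, and the pooled three trials were fitted to a burst-and-steady-state model to give the pre-steady-state cleavage rate (min^-1; k3 is constrained to at most 1e-4). Sequence is the target site only; target names encode pairing extent (gX:gY) and contiguous / 1-mismatch / 2-mismatch / bulge geometry. Fits with R² ≤ 0 are excluded.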
For UCCUCCUACUGCAUGCAUAGUAUUUAGUUA, the “pre-steady-state target cleavage rate” value was 0.252 ± 0.013. For UCCUGUUACAGCUUGCAUAGUAUUUAGUUA, the “pre-steady-state target cleavage rate” value was 0.328 ± 0.018. With UCCUGGAUGUCGUUGCAUAGUAUAUUGUUA the “pre-steady-state target cleavage rate” value was 0.0458 ± 0.017. With UCCUGGAUGAGCUAGCAUAGUAUUUAGAAA the “pre-steady-state target cleavage rate” value was 0.209 ± 0.049. For UCCUCCUACAUCUUGCAUAGUAUUUAGUUA, the “pre-steady-state target cleavage rate” value was 0.277 ± 0.02. UCCUGGAUGUGCUUGCAUAGUAUGUUAGUUA was tested, and the “pre-steady-state target cleavage rate” value was 0.0646 ± 0.012. With UCCUCCAACAGCUUGCAUAGUUUUUAGUUA the “pre-steady-state target cleavage rate” value was 0.0522 ± 0.0087. For UCCUGGAUCAGCUUGGAUAGUAUUUAGAUA, the “pre-steady-state target cleavage rate” value was 0.0949 ± 0.016. UCCUGCUACAGCUUCGUUAGUAUUUAGUUA was tested, and the “pre-steady-state target cleavage rate” value was 0.239 ± 0.022. With UCCUGGUUCAGCUUGCAUAGUAUAUAGUUA the “pre-steady-state target cleavage rate” value was 0.198 ± 0.034. UCCUGGAUGUGCAUGCAUAGUAUUUACUUA was tested, and the “pre-steady-state target cleavage rate” value was 0.065 ± 0.018. For UCCUGGAUGUGCUUGCAUAGUAUUUUGUUA, the “pre-steady-state target cleavage rate” value was 0.0696 ± 0.019. In the case of UCCUGGUUCAGCUUGGAUAGUAUUUAGUUA, the “pre-steady-state target cleavage rate” value is reported as 0.191 ± 0.022. UCCUGGUACAGCUUGUCAUAGUAUUUAGUUA was tested, and the “pre-steady-state target cleavage rate” value was 0.19 ± 0.018. For UCCUGGAUCAGCAACCAUAGUAUUUAGAAA, the “pre-steady-state target cleavage rate” value was 0.00948 ± 0.0046. In the case of UCCUGGAUCAGCUUGCGUAGUAUUUAGUUA, the “pre-steady-state target cleavage rate” value is reported as 0.192 ± 0.017. With “UCCUGGAUGUGCUUGCAUAGUAUUUAGUUC [g2:g20:cont:t1C]” the “pre-steady-state target cleavage rate” value was 0.12 ± 0.013. In the case of UCCUGCUACAGCAUGCAUAGUAUUUUGUUA, the “pre-steady-state target cleavage rate” value is reported as 0.167 ± 0.029. For UCCUCCUACAGCUUGGAUAGUAUUUAGAAA, the “pre-steady-state target cleavage rate” value was 0.0815 ± 0.017. UCCUGGAACACCUUGCAUAGUAUUUAGUUA was tested, and the “pre-steady-state target cleavage rate” value was 0.234 ± 0.026. For UCCUGGUACAGCUUGCAUAGUAUUUAUGUUA, the “pre-steady-state target cleavage rate” value was 0.147 ± 0.036. In the case of UCCUGGAUCAGCUUGCAUAUUAUUUAGUUA, the “pre-steady-state target cleavage rate” value is reported as 0.0736 ± 0.0095.

Same assay, conditions: auxiliary factor: none (no GTSF1)
In the case of UCCUCCUACUGCAUGCAUAGUAUUUAGUUA, the “pre-steady-state target cleavage rate” value is reported as 0.011 ± 0.0022. For UCCUGUUACAGCUUGCAUAGUAUUUAGUUA, the “pre-steady-state target cleavage rate” value was 0.0102 ± 0.0034. UCCUCCUACAUCUUGCAUAGUAUUUAGUUA was tested, and the “pre-steady-state target cleavage rate” value was 0.00791 ± 0.0022. UCCUGGAUGUGCUUGCAUAGUAUGUUAGUUA was tested, and the “pre-steady-state target cleavage rate” value was 0.00452 ± 0.0032. In the case of UCCUCCAACAGCUUGCAUAGUUUUUAGUUA, the “pre-steady-state target cleavage rate” value is reported as 0.00502 ± 0.0021. With UCCUGGAUGUCGAACGUAUCUUAUUAGUUA the “pre-steady-state target cleavage rate” value was less than 0.0001. UCCUGCUACAGCUUCGUUAGUAUUUAGUUA was tested, and the “pre-steady-state target cleavage rate” value was 0.00333 ± 0.0027. UCCUGGUUCAGCUUGCAUAGUAUAUAGUUA was tested, and the “pre-steady-state target cleavage rate” value was 0.0112 ± 0.0032. In the case of UCCUGGAUGUGCAUGCAUAGUAUUUACUUA, the “pre-steady-state target cleavage rate” value is reported as 0.00616 ± 0.0026. For UCCUGGAUGUGCUUGCAUAGUAUUUUGUUA, the “pre-steady-state target cleavage rate” value was 0.00381 ± 0.0032. For UCCUGGUUCAGCUUGGAUAGUAUUUAGUUA, the “pre-steady-state target cleavage rate” value was 0.013 ± 0.0035. In the case of UCCUGGUACAGCUUGUCAUAGUAUUUAGUUA, the “pre-steady-state target cleavage rate” value is reported as 0.0068 ± 0.003. For UCCUGGAUCAGCAACCAUAGUAUUUAGAAA, the “pre-steady-state target cleavage rate” value was less than 0.0001. In the case of UCCUGGAUCAGCUUGCGUAGUAUUUAGUUA, the “pre-steady-state target cleavage rate” value is reported as 0.0107 ± 0.0029. In the case of “UCCUGGAUGUGCUUGCAUAGUAUUUAGUUC [g2:g20:cont:t1C]”, the “pre-steady-state target cleavage rate” value is reported as 0.00589 ± 0.0026. UCCUGCUACAGCAUGCAUAGUAUUUUGUUA was tested, and the “pre-steady-state target cleavage rate” value was 0.00333 ± 0.0032. With UCCUGGAACACCUUGCAUAGUAUUUAGUUA the “pre-steady-state target cleavage rate” value was 0.00811 ± 0.0025. In the case of UCCUGGUACAGCUUGCAUAGUAUUUAUGUUA, the “pre-steady-state target cleavage rate” value is reported as 0.0114 ± 0.0044.

From the supplement of paper PMC10338343
